Bioassay records: PubChem BioAssay, National Center for Advancing Translational Sciences (NCATS)
The entries come from a sample that favours hits as a whole.
Pf Dd2 growth – blocks in vitro growth of P. falciparum Dd2. P. falciparum Dd2 growth, SYBR Green, 72 h. Potency, µM (titrated, usually from 28.9 µM), inactives show at the top dose activity, negative = inhibition, most hits filed as inhibitors. 120,000 tested, 4.3% active; active means well fitted inhibition curve with a large enough effect;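 further: plate controls were DMSO vehicle for no effect and reference drug for full effect; nearly all actives have a fitted effect of over 65% in size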
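Readout: SYBR Green fluorescence, 485 nm excitation, 535 nm emission, after ~16 h lysis at 37C. Before that, Dd2-infected red cells (2.5% hematocrit) grew 72 h with compound, 29 uM top final concentration.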
Numbers without * were called inactive; i = inactive; ! = not confirmed by another sample; [ ] = dose if it differs, or a comment. Potency means the concentration at half of the fitted maximal effect.

SMILES	Pf Dd2 growth
O=C(c1cnc2c(c1)N([S+](=O)([O-])c1cccnc1)CCC2)N1CCC[C@@H]1c1ccc(F)cc1	-1%
COc1cc(C)ccc1OCCSc1nc2ccc(NC(=O)c3ccco3)cc2s1	4.5µM*
CC(=O)N1CCC(C(=O)N2CCC3(CC2)NCc2ccccc2-n2ccnc23)CC1	i[5.79 µM]
O=C(NC1CCN(c2nc3ncccc3o2)CC1)C1CC1	12%[44.1 µM]
CCOc1ccc(CNC(=O)CN2C(=O)CCn3nc(-c4cn(C)c5ccccc45)cc32)cc1OC	-11%
COc1ccccc1N1CCN(C(=O)c2cc3ccc4ccc(C)[nH]c4c3n2)CC1	13µM*
CCCNC(=O)N1CCC(Oc2ccccc2-c2nc(-c3ccncc3)no2)C1 (stereo not drawn)	-25%
CCN1c2cc(C(=O)Nc3ccc(SC)cc3)ccc2C(=O)N2CCCCC21 (stereo not drawn)	i
NCCc1noc(C2CC2)n1	31%
CC(C)CN1CCC[C@H]1c1nc(-c2ccnc(NS(C)(=O)=O)c2)no1	4%[44.1 µM]
Cc1nnnn1Cc1ccc(C(=O)N2CCc3nc(-c4cn[nH]c4)[nH]c3C2)cc1	6%
O=C1NCCCCCN(C(=O)c2cnccn2)[C@H]2CCCC[C@@H]12	55%
COc1cc(NC(=O)Cn2c(-c3ccccc3)nc(C)c(CCO)c2=O)cc(OC)c1	8.9µM*
CN1C[C@@H](CO)[C@H](NC(=O)c2ccccc2)C1	11%
O=C1c2[nH]nc(-c3ccccc3O)c2C(c2ccccc2F)N1Cc1cccnc1 (stereo not drawn)	10%
CC1=C(C(=O)OC(C)C)C(c2ccccc2C)N2C(CC(=O)NC3CC3)=CSC2=N1 (stereo not drawn)	7.9µM*
COCCN(C)C(=O)c1nc2nc(-c3ccccc3)c(Cl)cc2n1C	-28%[44.1 µM]
COc1cc2nc(Cl)nc(N3CC4CCC(C3)N4CC(F)(F)F)c2cc1OC	5µM*
CCCn1cc2c3c(cccc31)CN(C(=O)c1ccc(OC)cc1)CC2	i
CC(C)CN1C(=O)c2cccn2CC1C(=O)NCCCc1ccccc1 (stereo not drawn)	13%
COc1ccc(C(=O)Nc2ccc(-c3nc4ccccc4s3)c(Cl)c2)cc1Cl	-1%
COc1ccc(CN2CCc3oc(C)c(C(=O)N4CCN(C(C)=O)CC4)c3C2)cc1	-13%
COc1ccc(CCNC(=O)c2cc3c(=O)[nH]c(C)cn3n2)cc1OC	i
COCCN1CC(CO)C2(CCN(C(=O)Cc3cccc(F)c3)CC2)C1 (stereo not drawn)	4%
O=C(NCCCc1ccccc1)C1CCN(C(=O)N2CC3CC(C2)[C@H]2CCCC(=O)N2C3)CC1 (stereo partly drawn)	i
SMILES	Pf Dd2 growth
Cn1c(=O)n(CCCc2ccccc2)c(=O)c2c1nc1n2CCN1c1ccccc1	-2%
CCCCC(=O)NCc1nc2cccnc2n1Cc1ccc(OC)cc1	i
COc1ccccc1CN1CCCC(CN(CCN(C)C)C(=O)c2cc(C(C)C)no2)C1 (stereo not drawn)	i
O=C1CC2(CCN([S+](=O)([O-])c3cccc(C(F)(F)F)c3)CC2)Oc2ccccc21	i
CC(=O)Nc1ccc(NC(=O)CC2Sc3ccccc3NC2=O)cc1 (stereo not drawn)	16%
COc1ccc(-c2cc3ccc(O)c(CN4CCCC(C)C4)c3oc2=O)cc1 (stereo not drawn)	1µM*
CCC1(CO)CCCN(C(=O)CCc2ccc3c(c2)OCO3)C1 (stereo not drawn)	-12%
O=C(C1CCN(S(=O)(=O)c2cccs2)CC1)N1CCN(c2cccc(Cl)c2)CC1	-15%
Cc1ccc(C)c(CSc2ccc3nnc(CCNS(=O)(=O)c4ccccc4)n3n2)c1	-4%
O=C(c1cccnc1)N1CCN(c2cc(-c3cccs3)[nH]n2)CC1	3%
COc1ccc(NC(=O)N2CCc3c(C(=O)NCc4ccncc4)cccc32)cc1	-12%
Cc1cc(C)cc(NC(=O)N2CCC(Oc3ncccc3C(=O)N3CCCCC3)C2)c1 (stereo not drawn)	i
CCc1ccc(CNC(=O)Cn2nc(-c3ccc(C)cc3)ccc2=O)cc1	15%
Cc1noc(C)c1[S+](=O)([O-])NC1CCCN(c2nc3ncccc3o2)C1 (stereo not drawn)	-13%
O=C(c1n[nH]c2c1CCCC2)N1CCC2(CC1)NC(=O)N(c1ccccc1)N2	3.2µM*
CCOC(=O)c1ccc(NC(=O)CCc2c(C)nc3cc(-c4ccc(OC)cc4OC)nn3c2C)cc1	5µM*
CC(C)c1cc(CN(C)C(=O)c2cc(COc3ccccc3)[nH]n2)on1	-24%
CCN(CC)C[C@H]1O[C@H](Cc2cc(-c3ccc(F)cc3)on2)CC[C@@H]1O	7.1µM*
COc1ccccc1-c1ccc(CN2CCCC(c3nc4ccc(C)cc4c(=O)[nH]3)C2)cc1 (stereo not drawn)	7.9µM*!
CC1(C)CN(C(=O)CCc2nc(-c3ccco3)no2)CC1(C)O (stereo not drawn)	-3%
CCn1ccc2cc(S(=O)(=O)N3CCCN(C(=O)Nc4cc(Cl)ccc4C)CC3)ccc21	-26%
CCN(CCCNC(=O)c1cc2c(=O)n(C)c3ccccc3c2s1)c1ccccc1	13%[5.79 µM]
CCC(=O)N1CCc2cc(CNC(=O)c3ccc(F)cc3)ccc21	i
Cc1noc(-c2cn(C3CCN(C(=O)c4cccc(Br)c4)C3)nn2)n1 (stereo not drawn)	0%
Cc1nc(-c2cccc(Cl)c2)n(CC(=O)NC(C)C)c(=O)c1CCO	-12%
SMILES	Pf Dd2 growth
CC1=C[C@@H](CN2CCN(c3ncccn3)CC2)[C@H](C(C)C)C[C@H]1Cc1nnc(-c2cncn2C)o1	-6%
Cc1ccc(NC(=O)c2cn(-c3ccccc3)nc2-c2ccccc2)cc1	-28%
CCC1(C(=O)NCCCN2CCc3ccccc3C2)CCCCC(=O)N1 (stereo not drawn)	18%
COc1ccc(N2CC(NC(=O)c3cccs3)CC2=O)cc1 (stereo not drawn)	5%
CCN(CC)C(=O)CSc1nc(-c2ccccc2F)nc2c1Cc1c(CO)cnc(C)c1O2	11µM*
Cc1cc(C)c(CNC(=O)c2nc(-c3cccc(N4CCOCC4)c3)cc3[nH]ccc23)c(=O)[nH]1	8.9µM*
CC(=O)c1ccc(S(=O)(=O)Nc2ccc(-c3cn4c(C)csc4n3)cc2)cc1	30%
CCCC1(CO)CCCN(Cc2nnc(-c3cccnc3)o2)C1 (stereo not drawn)	-4%
CCOC(=O)c1cnc2c(C)c(Cl)ccc2c1NCCc1ccccc1	-10%
Cc1ccc(-c2nc3c(cnn3-c3ccccc3)c(=O)n2-c2cccc(Cl)c2)cc1	-7%
O=C1CC(c2ccccc2)N(C(=O)c2ccco2)CCCCCCN1 (stereo not drawn)	-16%
COc1ccc2[nH]cc(CCNC(=O)Nc3ccccc3)c2c1	20%
CC(=O)N1Cc2ccccc2CC2(CCCN(CC3CCOCC3)C2)C1 (stereo not drawn)	-5%
COc1cc(C2Nc3c(C)cc(C)cc3-c3cc(C)nn32)cc(OC)c1O (stereo not drawn)	-4%
O=c1c(S(=O)(=O)c2cccc(Cl)c2)cn(Cc2ccccc2)c2cc(N3CCCCC3)c(F)cc12	i
CCOCc1nc(C2CCCN2C(=O)Nc2ccsc2C(=O)OC)no1 (stereo not drawn)	-11%
Cc1ccccc1CCNC(=O)c1ccc(Cn2c(=O)c3cccn3c3cccnc32)cc1	i
CCOc1ccccc1CN1CCC2(CCN(C(=O)Nc3ccccc3)CC2)Oc2ccccc21	7.1µM*
COCCn1c(=O)n([C@H]2CCCN(C(=O)c3cccc4nccnc34)C2)c2ncccc21	-4%
